# Source: publication PMC4552634, “A New Set of Chemical Starting Points with Plasmodium falciparum Transmission-Blocking Potential for Antimalarial Drug Discovery” (PLoS ONE, 2015)
# Screen size: about 13,000 compounds; about 3,200 (25%) showed an effect of 50% or more. The list shows a part of the results.
# Test system: P. falciparum stage V gametocytes
# Parameters: BacTiter-Glo ATP luminescence viability of purified stage V gametocytes in 384-well plates, per cent inhibition versus DMSO
# Details: 48 h, 5 µM; inhibitor
row,Structure (SMILES),% Inhibition
1,Cc1cccc2nc(-c3ccc(-c4ccc(NC(=O)Nc5ccc(F)c(F)c5F)cc4)s3)[nH]c12 [TCMDC-133222],-13.04%
2,Cc1ccc(C2CCN(CCCCNC(=O)c3ccc(-c4ccc(C(F)(F)F)cc4)cc3)CC2)c(O)c1 [TCMDC-138538],45.11%
3,O=[N+]([O-])c1cccc(NC(=S)N2CCCN(Cc3ccc(F)cc3F)CC2)c1 [TCMDC-141015],78.9%
4,COc1ccccc1CCNc1nc(C)cc(N[C@@H](CC(C)C)C(=O)Nc2ccccc2)n1 [TCMDC-134808],19.68%
5,COc1cc(/C=C/C(=O)NC2CCC(N3CCC(c4ccccc4C)CC3)CC2)cc(OC)c1 (stereo not shown) [TCMDC-133516],-90.94%
6,COc1ccc2nccc([C@@H](O)CN3CCC(NC(=O)c4[nH]c5ccccc5c4-c4ccccc4)CC3)c2c1 [TCMDC-141034],-42.03%
7,CC1Cc2ccccc2N1S(=O)(=O)c1cc(OCC(F)(F)F)ccc1OCC(F)(F)F (stereo not drawn) [TCMDC-124044],-9.787%
8,Cc1nc2nc(N)nc(N)c2c(C)c1Cc1cccc(F)c1 [TCMDC-137652],-9.941%
9,CNC(=O)C1Cc2c([nH]c3cc(Cl)ccc23)C2(CCN(CCc3ccccc3)CC2)N1 (stereo not drawn) [TCMDC-141299],-88.09%
10,O=C(Nc1ccc2c(c1)CCN2C1CCN(Cc2cccc(F)c2F)C1)c1ccco1 (stereo not drawn) [TCMDC-135067],14.1%
11,Cc1ccc(N(CCC(=N)N)Cc2ccccc2)cc1 [TCMDC-132096],26.05%
12,CCCO[C@H](C(=O)OC)[C@@H](CC1Cc2ccccc2C1)C(=O)NCCC1=CCCCC1 [TCMDC-140419],-16.75%
13,O=C(NC1CCC(N2CCC(c3nc4ccccc4s3)CC2)CC1)c1cc2ccccc2[nH]1 (stereo not drawn) [TCMDC-132780],-77.63%
14,Cc1[nH]c(C)c(-c2ccc(OCCSc3ccncc3)cc2)c(=O)c1Br [TCMDC-135220],64.24%
15,C[C@@H](Oc1cc(-n2cnc3cc(SCCN4CCN(C)CC4)ccc32)sc1C(N)=O)c1ccccc1Cl [TCMDC-135452],29.32%
16,CCCN(CCC)C(=O)c1cc(-c2cccc(C)c2)nc2ccccc12 [TCMDC-124452],-15.82%
17,O=c1[nH]ccc2nc(N[C@@H]3CCNC3)nc(Nc3cccc(S(=O)(=O)N4CCOCC4)c3)c12 [TCMDC-135047],89.83%
18,CCOc1ccc(-n2nc3c(Cl)nnc(-c4ccccc4)c3c2-c2ccccc2)cc1 [TCMDC-123899],-2.574%
19,CN1CCCN(Cc2cccc(-c3cccc(NC(=O)c4ccc(Cl)cc4)c3)c2)CC1 [TCMDC-132653],14.2%
20,C=CCN1C(=O)C(=Cc2cc(Br)ccc2O)SC1=Nc1ccccc1 [TCMDC-124119],53.26%
21,O=C(NCCCCN1CCC(c2nc3ccccc3s2)CC1)c1cc2ccccc2[nH]1 [TCMDC-132779],6.014%
22,NC(N)=Nc1nc(-c2cccc(NC(=O)NCCc3c[nH]c4ccc(OCc5ccccc5)cc34)c2)cs1 [TCMDC-139557],-16.48%
23,COc1ccc(CNc2nc(NCc3ccc(C(F)(F)F)cc3)c3cc(OC)c(OC)cc3n2)cc1OC [TCMDC-132016],104.7%

row,Structure (SMILES),% Inhibition
1,Cc1cc(O)c(-c2cc(C(=O)Nc3cccnc3)[nH]n2)cc1C [TCMDC-124307],6.508%
2,CN(C)c1c(CNCCCCCCNCc2ccc3ccccc3c2N(C)C)ccc2ccccc12 [TCMDC-137834],115.6%
3,CC(=O)Nc1ccc2[nH]cc(C3CCN(CC4CCN(C(=O)/C=C/c5ccc(Cl)c(Cl)c5)CC4)CC3)c2c1 [TCMDC-139853],21.75%
4,COc1cccc(NC(=O)c2ccc(NCCCN3CCC(C)CC3)c([N+](=O)[O-])c2)c1 [TCMDC-125690],0.09701%
5,Nc1ncc(-c2ccc(S(=O)(=O)Nc3ccc(C(=O)N[C@@H](CCC(=O)O)C(=O)O)cc3)cc2)c(=O)[nH]1 [TCMDC-137342],-1.262%
6,Cc1cc(C(=O)Nc2ccc(OCc3ccccc3)cc2)on1 [TCMDC-124596],15.42%
7,CCN(CCCN1CCCC1)c1cc(C)nc(Nc2ccc(Cl)cc2)n1 [TCMDC-137224],44.32%
8,CC(=O)N1N=C(c2ccc(Cl)cc2)Sc2c1nc(C1CCCCC1)n2C(C)=O [TCMDC-125191],45.01%
9,N#Cc1ccc2c(c1)CCN(CCC1CCC(NC(=O)c3ccc(-c4ccccn4)s3)CC1)CC2 (stereo not shown) [TCMDC-139840],-69.85%
10,Cc1cccc(C)c1N1CCN(C2CCC(NC(=O)/C=C/c3ccccc3)CC2)CC1 (stereo not shown) [TCMDC-132881],-29.57%
11,Clc1ccc(Nc2nc(NCc3ccccc3)nc(N/N=C/c3ccccn3)n2)cc1 [TCMDC-138557],107.3%
12,Clc1ccc2c(Cl)c(CNCCCNc3nc4ccccc4[nH]3)[nH]c2c1 [TCMDC-139967],-22.32%
13,O=C(Nc1ccc(-c2cccc(-c3nc4ccccc4[nH]3)c2)cc1)Nc1ccc(F)c(F)c1F [TCMDC-133237],3.705%
14,CCc1cc2c(N)nc(N)nc2nc1-c1ccccc1 [TCMDC-131931],14.27%
15,Cc1nc(-c2ccc(-c3ccc(NC(=O)c4coc5ccc(N6CC(C)N(C)C(C)C6)cc45)cc3)c(C)c2)no1 (stereo not drawn) [TCMDC-141233],92.65%
16,CCN(CC)CCN(Cc1ccc(-c2ccc(Cl)s2)cc1)C(=O)Cn1c(CCc2cccc(F)c2F)nc(=O)c2ccccc21 [TCMDC-141229],28.5%
17,Cl.Oc1ccccc1Nc1nc(NCc2ccco2)c2ccccc2n1 [TCMDC-124544],-81.25%
18,CCOC(=O)N1CCN(C(=O)Nc2ccc(Cl)cc2)CC1 [TCMDC-125820],-28.23%
19,CC(C)(CNC(=O)C1CCN(CCOc2ccc(F)c(F)c2)CC1)c1nc(-c2ccc(Cl)c(O)c2)c(-c2ccncc2)[nH]1 [TCMDC-141136],-40.38%
20,c1ccc(COc2ccc(COc3ccc(Cn4ccnc4)cc3)cc2)cc1 [TCMDC-136714],11.69%
21,COCn1ccc2c3c(N)nc(N)nc3ccc21 [TCMDC-137505],0.2853%
22,Cc1cc(N(C)C)nc(Nc2ccc(NS(=O)(=O)c3ccccc3)cc2)n1 [TCMDC-124952],7.952%
23,Cc1ccc(F)cc1S(=O)(=O)Nc1ccc(CCN2CCC(N3CCCCC3)CC2)cc1 [TCMDC-134088],60.27%

row,Structure (SMILES),% Inhibition
1,Cc1cc(C(=O)Nc2ccc3c(ccn3C3CCCN(Cc4ccc(C(F)(F)F)cc4F)CC3)c2)no1 (stereo not shown) [TCMDC-135088],41.42%
2,COc1ccc(CNC(=O)Nc2cc3cc(-c4ccc(CN5CCCC5)cc4)ccc3n3c(C)nnc23)cc1 [TCMDC-136720],98.19%
3,Nc1oc2c(CN3CCCCCC3)c(O)ccc2c(=O)c1-c1nc2ccccc2s1 [TCMDC-124554],-27.76%
4,COc1cccc(C(=O)NCc2cccs2)c1OCc1ccccc1 [TCMDC-141234],8.01%
5,CCCCc1cc(Cc2cnc(N)nc2N)cc(OC)c1OC [TCMDC-137876],-18.26%
6,COc1ccc2nc(-c3cc(-c4ccc(NC(C)=O)cc4)cnc3N)[nH]c2c1 [TCMDC-135365],-4.081%
7,COC(=O)c1cccc(OCCNC2CCN(C[C@H](O)c3ccnc4ccc(OC)cc34)CC2)c1 [TCMDC-140710],-10.21%
8,O=C(N[C@@H](CC1CCCCC1)C(=O)NC1CCCCCC1)c1ccc(O)c(-c2ccc(Cl)c(Cl)c2)c1 [TCMDC-140847],37.48%
9,Nc1nc(N)c2c3c(ccc2n1)CCC3 [TCMDC-137720],-10.07%
10,CCN1CCN(c2cc(C)c3cc(NC(=O)c4cncc(Br)c4)ccc3n2)CC1 [TCMDC-125571],-6.09%
11,Cc1c(CN2CCCCC2)cccc1OCCCNc1nc(NCCc2ccc(O)cc2)nc(N2CCNCC2)n1 [TCMDC-134046],87.79%
12,Cc1cc(N2CCN(C)CC2)nc2ccc(NC(=O)c3cccc(N(C)C)c3)cc12 [TCMDC-124449],4.693%
13,Cc1onc(-c2ccccc2)c1-c1nc(NC2CCCC(C)C2)no1 (stereo not shown) [TCMDC-134202],-14.49%
14,S=C(Nc1ccccc1Cl)NC1CCC(CN2CCC(c3c[nH]c4ccccc34)CC2)CC1 (stereo not drawn) [TCMDC-140179],20.48%
15,COc1cccc(C2=CC(C)(C)Oc3cc(OCCN(C)C)ccc32)c1 [TCMDC-131403],8.416%
16,O=C1COc2cc(Cl)c(CNC3CCN(CCc4ccnc5c(F)cc(F)cc45)CC3)nc2N1 [TCMDC-141732],-3.632%
17,COc1cc(OC)cc(-c2nn(-c3ccc([N+](=O)[O-])cc3Cl)c(=S)n2Cc2ccco2)c1 [TCMDC-135128],93.16%
18,Nc1ccncc1C(=O)NCCCCN1CCN(c2nsc3ccccc23)CC1 [TCMDC-137310],70.91%
19,Cc1c(CCc2cccc(F)c2F)[nH]c2ccccc2c1=O [TCMDC-141293],23.35%
20,Cc1cc(OCC2CCN(c3ncc(C(=O)NC4CC4)cc3Cl)CC2)ccc1F [TCMDC-134032],14.47%
21,COc1ccc2nc(-c3ccccc3)cc(NCCCNc3cc(-c4ccccc4)nc4ccc(OC)cc34)c2c1.Cl [TCMDC-137734],124.9%
